Assay results published in the supplement of paper PMC12282887.
± gives the standard deviation of the averaged measurements.

Tested on: E. coli BW25113 marRABp lux reporter
Assay: promoter activity interaction Z-score (Lux/OD deviation from empty-vector control); higher = stronger promoter induction by the compound
Procedure: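 E. coli BW25113 (wild type or ΔmarA/ΔsoxS/Δrob) carrying pTU175 luxCDABE promoter reporters was grown in LB in 384-well plates at 37°C with each of 94 compounds at 4 two-fold concentrations, in biological duplicates. Luminescence and OD600 were read every 30 min for 12 h and integrated as AUC over 8 h (0-8 h WT, 1-9 h mutants). Lux AUC was divided by OD AUC; the interaction score is the residual of a Huber robust fit of each promoter against the empty-vector control, then Z-transformed per promoter.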

Row | Compound | promoter activity interaction Z-score (0.0012 µg/ml, genetic background: wild type) | promoter activity interaction Z-score (0.0012 µg/ml, genetic background: ΔmarA) | promoter activity interaction Z-score (0.0012 µg/ml, genetic background: Δrob) | promoter activity interaction Z-score (0.0012 µg/ml, genetic background: ΔsoxS) | promoter activity interaction Z-score (0.0025 µg/ml, genetic background: wild type) | promoter activity interaction Z-score (0.0025 µg/ml, genetic background: ΔmarA) | promoter activity interaction Z-score (0.0025 µg/ml, genetic background: Δrob) | promoter activity interaction Z-score (0.0025 µg/ml, genetic background: ΔsoxS) | promoter activity interaction Z-score (0.005 µg/ml, genetic background: wild type) | promoter activity interaction Z-score (0.005 µg/ml, genetic background: ΔmarA) | promoter activity interaction Z-score (0.005 µg/ml, genetic background: Δrob) | promoter activity interaction Z-score (0.005 µg/ml, genetic background: ΔsoxS) | promoter activity interaction Z-score (0.0099 µg/ml, genetic background: wild type) | promoter activity interaction Z-score (0.0099 µg/ml, genetic background: ΔsoxS) | promoter activity interaction Z-score (0.034 µg/ml, genetic background: wild type) | promoter activity interaction Z-score (0.034 µg/ml, genetic background: ΔmarA) | promoter activity interaction Z-score (0.034 µg/ml, genetic background: Δrob) | promoter activity interaction Z-score (0.034 µg/ml, genetic background: ΔsoxS) | promoter activity interaction Z-score (0.067 µg/ml, genetic background: wild type) | promoter activity interaction Z-score (0.067 µg/ml, genetic background: ΔmarA) | promoter activity interaction Z-score (0.067 µg/ml, genetic background: Δrob) | promoter activity interaction Z-score (0.067 µg/ml, genetic background: ΔsoxS) | promoter activity interaction Z-score (0.13 µg/ml, genetic background: wild type) | promoter activity interaction Z-score (0.13 µg/ml, genetic background: ΔmarA) | promoter activity interaction Z-score (0.13 µg/ml, genetic background: Δrob) | promoter activity interaction Z-score (0.13 µg/ml, genetic background: ΔsoxS) | promoter activity interaction Z-score (0.27 µg/ml, genetic background: wild type) | promoter activity interaction Z-score (0.27 µg/ml, genetic background: ΔmarA) | promoter activity interaction Z-score (0.27 µg/ml, genetic background: Δrob) | promoter activity interaction Z-score (0.27 µg/ml, genetic background: ΔsoxS)
1 | O=C(O)c1cn(C2CC2)c2cc(N3CCNCC3)c(F)cc2c1=O [Ciprofloxacin] | -0.376 ± 0.019 | -0.0878 ± 0.24 | -0.0711 ± 0.075 | 0.251 ± 0.081 | -0.228 ± 0.28 | -0.253 ± 0.031 | -0.0459 ± 0.41 | 0.188 ± 0.098 | -0.472 ± 0.005 | -0.302 ± 0.12 | -0.138 ± 0.072 | 0.0987 ± 0.0052 | 2.5 ± 0.32 | 4.16 |  |  |  |  |  |  |  |  |  |  |  |  |  |  |  | 
2 | CCN1CCN(C(=O)N[C@@H](C(=O)N[C@@H]2C(=O)N3[C@@H]2SC(C)(C)[C@@H]3C(=O)O)c2ccccc2)C(=O)C1=O [Piperacillin] |  |  |  |  |  |  |  |  |  |  |  |  |  |  | -0.259 ± 0.22 | -0.115 ± 0.2 | -0.137 ± 0.032 | -0.285 ± 0.24 | 0.0282 ± 0.023 | -0.147 ± 0.33 | -0.102 ± 0.11 | -0.225 ± 0.29 | -0.0179 ± 0.059 | -0.0535 ± 0.27 | -0.134 ± 0.096 | -0.159 ± 0.072 | -0.12 ± 0.057 | -0.117 ± 0.15 | -0.0506 ± 0.1 | -0.145 ± 0.44
